Test results reported in PubChem BioAssay AID1233 (SRMLSC, 2008).
Potency and affinity values are given separately.

Each compound was assayed against HMG-CoA reductase [Enterococcus faecalis] (UniProt Q9FD70) (assay: inhibitors of E. faecalis class II HMGR, confirmation, biochemical, Enterococcus faecalis (AID 1233;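 note: 0% = full reaction carrier wells and 100% = background wells lacking mevalonate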)). Settings: purified E. faecalis HMGR, NADPH absorbance 340 nm kinetics; series mostly up to 100 µM; inhibition: at the top concentration.

inhibition, inactive:
O=C(COC(=O)CCc1c[nH]c2ccccc12)NC1CCS(=O)(=O)C1 (configuration not stated) -4.04%, O=C(c1cccs1)N(c1ccc(F)cc1)C1C=CS(=O)(=O)C1 (configuration not stated) -5.9%, CCN(CC)C(=S)NC(=O)c1cccnc1 -4.89%, O=c1oc2ccccc2c(O)c1C=Nc1cccnc1 -2.21%, COc1ccc(Cc2noc(-c3ccccc3)n2)cc1OC -9.92%, CCOc1ccccc1C(=O)NC1CCN(Cc2nnnn2C2CCCC2)CC1 -1.25%, COc1ccc2ccc(=O)oc2c1 -5.75%, Cc1cccc(OCC(=O)NNC(=O)CCc2ccccc2)c1 -2.38%, O=C(Cc1ccc2c(c1)CCCC2)Nc1ccccc1Cl 2.77%, O=C(COC(=O)/C=C/c1cn(-c2ccccc2)nc1-c1cccnc1)Nc1ccc(Cl)cc1Cl -18.4%, COc1oc(-c2ccc(Cl)cc2)nc1C(F)(F)F -9.81%, Fc1ccc(-c2csc3[n+]2CCS3)cc1 -7.64%, Cc1cccc(-n2nc(C)cc2N)c1 -1.66%, CCOC(=O)c1c(C)oc2c1c(C=NCCO)c(O)c1ccccc12 8.35%, Cc1ccc(NC(=O)c2cc(S(=O)(=O)NCCC3=CCCCC3)ccc2F)cc1 -1.4%, Cc1ccc(S(=O)(=O)CCC(=O)NCCN2C(=O)S/C(=C\c3ccccc3)C2=O)cc1 -4.26%, CCc1ccc(NC(=O)CN2C(=O)C(=O)N(Cc3ccccc3)C2=O)cc1 -2.36%, COc1cc2c(cc1OC)CN(C(C)C(=O)N1CCc3ccccc31)CC2 (configuration not stated) -8.07%, Cn1c(SCC(=O)N2CCCC2)nnc1-c1ccc(S(=O)(=O)N2CCCC2)cc1 -0.88%, Cn1c(CSc2nc3ccccc3s2)nc2ccccc21 -3.96%, COc1ccc(C)cc1NC(=O)COC(=O)C1CCN(C(=O)c2ccc(Cl)cc2)CC1 -3.39%, CCOC(=O)/C(C#N)=C/c1ccc(SC)cc1 -12.1%, CCc1c(C#N)c(N)nc(SCC(=O)OCc2ccccc2)c1C#N -7.46%, CC1=CC(C)C(C(=O)O)C(C(=O)O)C1 (configuration not stated) -2.81%, Cc1ccc(-c2nc3cccnc3s2)cc1NS(=O)(=O)c1ccc2c(c1)CCCC2 0.8%, CC(=O)Nc1cccc(NC(=O)CSc2ccc(-c3cccnc3)nn2)c1 -0.43%, O=C(COc1ccc2ccc(=O)oc2c1)N1CCN(c2ccccc2)CC1 -2.7%, O=c1[nH]ncc2c3ccccc3n(Cc3cccc(Cl)c3)c12 -6.09%, CN(C(=O)CCN1C(=O)C(C)(C)Nc2ccccc21)c1ccccc1 -11.7%, C/C(=N\Nc1ccc(C(=O)O)cc1)c1ccc(-n2ccnc2)cc1 1.36%, CCc1nnc(NC(=O)CN2CCN(c3nc(-c4ccccc4)cs3)CC2)s1 -3.15%, Cn1c(CN2CCCC2)c(C#N)c2ccccc21 -8.53%, COc1ccc(CCNc2ccncn2)cc1 -1.43%, C[C@H]1[C@H](C)CC[C@]2(C(=O)O)CC[C@]3(C)C(=CC[C@@H]4[C@@]5(C)C[C@@H](O)[C@H](O)C(C)(C)[C@@H]5CC[C@]43C)[C@H]12 -8.57%, Cc1ccc(CC(CC(=O)O)C(=O)NC2CCCCC2)cc1 (configuration not stated) 1.92%, Cc1ccc(S(=O)(=O)N(C)C)cc1NC(=O)COC(=O)CCC(=O)c1cccs1 -2.47%, O=C(CCc1nc2ccccc2c(=O)[nH]1)N1CCN(C/C=C/c2ccccc2)CC1 -4.71%
